Laboratory results reported in PubChem BioAssay (Tox21).
Results filed as inconclusive are left out. Where a call stands in place of a potency, no number is given. A number with no mark means an inactive call. Calls of active or inactive are those of the source. Calls come from the whole dose curve; as a rule, active = well fitted cell-killing curve with a large enough effect in the repeat runs; inconclusive = weak or mixed curves, or effect the other way; inactive = flat fitted curve, though single readings scatter.

Assay: Human pregnane X receptor (PXR) small molecule agonists, qHTS cell viability counter screen (AID 1346977); note: nearly all actives have a fitted effect of over 50% in size
Conditions: PXR-Luc HepG2 viability, CellTiter-Fluor, 24 h; series mostly up to 92.4 µM
Text: U.S. Tox21 Program National Center for Advancing Translational Sciences [NCATS] NIH Chemical Genomics Center [NCGC] U.S. Environmental Protection Agency [EPA] National Institutes of Environmental Health Sciences [NIEHS] National Toxicology Program [NTP] U.S. Food and Drug Administration [FDA] Tox21 Assay Overview: The human pregnane X receptor (hPXR) regulates the expression of several drug metabolizing enzymes and induction of these proteins is a major mechanism for developing drug resistance in cancer. One such key enzyme catalyzing the drug metabolism is cytochrome P450 3A4 (CYP3A4). Changes in CYP3A4 expression affect drug metabolism, thereby reducing the therapeutic efficacy and altering toxicological response to a drug and which finally causes adverse drug interaction. To screen Tox21 libraries for compounds that activate hPXR-mediated CYP3A4 gene expression, PXR-Luc HepG2 cells were used. Also cytotoxicity of the compounds was tested in parallel by measuring the cell viability using CellTiter-Fluor assay system in the same wells.
Tox21 Assay Protocol Summary: PXR-Luc HepG2 cells were dispensed at 2,000 per well in 5uL of assay medium containing 5% charcoal-stripped FBS into white solid bottom 1536-well plates (Corning Life Sciences, Corning, NY) using a Multidrop Combi (Thermo Scientific, Waltham, MA) dispenser. The assay plates were incubated at 37 C and 5% CO2 for 5hr, and then 23nL of compounds dissolved in DMSO and positive control were transferred using a Pintool station (Wako, San Diego, CA). The assay plates were incubated at 37C and 5% CO2 for 24hr. For cytotoxicity read, after 23hr incubation at 37C, 1uL CellTiter-Fluor reagent (Promega Corporation, Madison, WI) was added to each well of the assay plates using Flying Reagent Dispenser (FRD, Aurora Discovery, San Diego, CA). After 1hr incubation at 37C and 5% CO2, the fluorescence signal was quantified using a ViewLux plate reader (PerkinElmer, Shelton, CT).
In the case of `CC(=O)OC(C)OC(C)=O`, the Potency is reported as “inactive”.
In the case of `O=C(Cl)c1cccc([N+](=O)[O-])c1`, the Potency is reported as “inactive”.
With `OC[C@H]1O[C@@H](O[C@H]2[C@H](O)[C@@H](O)[C@H](O)O[C@@H]2CO)[C@H](O)[C@@H](O)[C@H]1O` the Potency was “inactive”.
With `NCCC(O)(P(=O)(O)O)P(=O)(O)O` the Potency was “inactive”.
In the case of `CC(C)NC[C@@H](O)COc1cccc2ccccc12`, the Potency is reported as “inactive”.
In the case of `CCOC(=O)C1CC(=O)C(=C(O)C2CC2)C(=O)C1` (stereo not given), the Potency is reported as “inactive”.
With `O=C1CCN(c2ccccc2)N1` the Potency was “inactive”.
For `CCOC(=O)C(Br)c1ccccc1` (stereo not given), the Potency was “inactive”.
With `COC(=O)c1ccc2cc(C(=O)OC)ccc2c1` the activity change, negative = cytotoxicity was 6.1% [at 19 µM].
With `ClC(Cl)Cl` the Potency was “inactive”.
In the case of `COc1ccccc1OCC(O)COC(N)=O` (stereo not given), the Potency is reported as “inactive”.
With `O=C1CCCc2ccccc21` the Potency was “inactive”.
In the case of `C=CCCCCCCCCO`, the Potency is reported as “inactive”.
With `CCOc1ccccc1N` the Potency was “inactive”.
In the case of `CC(C)(C)c1ccc(OC(=O)c2ccccc2O)cc1`, the Potency is reported as “inactive”.
With `O=C(O)[C@@H](O)[C@H](O)[C@H](O)[C@@H](O)C(=O)O` the Potency was “inactive”.
For `N#Cc1ccc(C(c2ccc(C#N)cc2)n2cncn2)cc1`, the Potency was “inactive”.
In the case of `O=CCCc1ccccc1`, the Potency is reported as “inactive”.
For `C=Cc1ccccc1`, the Potency was “inactive”.
For `Cc1ccc(C=O)s1`, the Potency was “inactive”.
With `CCCCC(CC)COC(=O)COc1cc(Cl)c(Cl)cc1Cl` (stereo not given) the Potency was “inactive”.
With `Nc1ccc2ccccc2c1S(=O)(=O)O` the Potency was “inactive”.
For `C1CCOC1`, the Potency was “inactive”.
In the case of `CCCS(=O)c1ccc2nc(NC(=O)OC)[nH]c2c1` (stereo not given), the Potency is reported as “inactive”.
With `Cn1cnc2c(F)c(Nc3ccc(Br)cc3Cl)c(C(=O)NOCCO)cc21` the Potency was “inactive”.
With `Cc1ccccc1C(=O)Nc1ccc(C(=O)N2CCCC(O)c3cc(Cl)ccc32)c(C)c1` (stereo not given) the Potency was “inactive”.
With `CC(C)c1ccccc1` the Potency was “inactive”.
For `Cc1c[nH]c(=S)[nH]c1=O`, the Potency was “inactive”.
With `CCN(CC)C(=O)N(CC)CC` the Potency was “inactive”.
In the case of `O=C1CCCCCCCCCCC(=O)OCCO1`, the Potency is reported as “inactive”.
In the case of `CCCCCCCCCCCCOCCOS(=O)(=O)O`, the Potency is reported as “inactive”.
In the case of `OCc1c2ccccc2cc2ccccc12`, the Potency is reported as “inactive”.
For `CC(C)=CCC[C@](C)(O)[C@@H]1CC=C(C)CC1`, the Potency was “inactive”.
For `CC1=C2[C@H](/C=C(\C)C(=O)O)CC[C@@H](C)[C@H]2CC1`, the Potency was “inactive”.
For `CN1CCN(N)CC1`, the Potency was “inactive”.
In the case of `CCOC(=O)c1cc(=O)c2c(OCC(COc3cccc4oc(C(=O)OCC)cc(=O)c34)OC(=O)[C@@H](N)CCCCN)cccc2o1`, the Potency is reported as “inactive”.
With `CC(=O)O[C@H]1CC[C@@]2(C)C(=CC[C@@H]3[C@@H]2CC[C@]2(C)C(C(C)=O)=CC[C@@H]32)C1` the Potency was “inactive”.
With `NC1=NCC2c3ccccc3Cc3ccccc3N12` (stereo not given) the Potency was “inactive”.
With `COc1ccc2nc(NC(=O)Nc3ccccc3)sc2c1` the Potency was “inactive”.
With `CCOc1ccc2nc(N)sc2c1` the Potency was “inactive”.
